Values without a mark were called inactive. Calls of active or inactive are those of the source. Calls come from the whole dose curve; as a rule, active = well fitted curve in the direction sought with a large enough effect in the repeat runs; inconclusive = weak or mixed curves; inactive = flat fitted curve, though single readings scatter.
% is set by controls: 0 for no effect and ±100 for the full control effect.

The experiment in a line: qHTS assay to test for compound auto fluorescence at 460 nm (blue) in HEK293 cell free culture (AID 720681). The note with it: cell-free medium, autofluorescence 405/460 nm (blue); series mostly up to 91.3 µM. An excerpt:
U.S. Tox21 Program National Center for Advancing Translational Sciences [NCATS] NIH Chemical Genomics Center [NCGC] U.S. Environmental Protection Agency [EPA] National Institutes of Environmental Health Sciences [NIEHS] National Toxicology Program [NTP] U.S. Food and Drug Administration [FDA] Tox21 Assay Overview: Compound auto fluorescence often interferes with screening of the compound library against various biological targets and signaling pathways. Some of these compounds may have fluorophoric properties. Such properties may interfere with the assay outputs resulting in false positives and/or negatives. To decrease such complications and ensure the compound activities are relevant in terms of biological response, the Tox21 10K compound library was screened for auto fluorescence. From the fluorophores used as reporter signals in our screening assays, the auto fluorescence equivalencies of compounds against three fluorophores have been evaluated: Triamterene, Fluorescein and Rose Bengal sodium for blue, green and red fluorescence, respectively. The fluorescence intensities were measured using Excitation/Emission wavelengths at 405/460nm, 485/535nm and 540/590nm for blue, green and red labels, respectively. This assay includes the blue fluorescence data.
Tox21 Assay Protocol Summary: 5 uL of culture medium (DMEM containing 10% FBS) per well was dispensed into black wall/clear bottom 1536-well plates using a Multidrop Combi Dispenser (ThermoFisher Scientific, Waltham, MA). After 23 nL compound or DMSO vehicle was transferred into assay plate by a pintool work station (Kalypsys, San Diego, CA), fluorescence intensities in the assay plates were measured by an Envision (PerkinElmer, Shelton, CT) plate reader using three labels for measuring blue, green and red fluorescence at […] 460, 535 and 590nm respectively.
(Quantitative high-throughput screening tests each substance at several concentrations.)
In the case of `Cc1oc(=O)oc1CN1CCN(c2cc3c(cc2F)c(=O)c(C(=O)O)c2n3C(C)S2)CC1` (stereo not given), the call was inactive.

For the compound `CC(=O)c1ccc2c(c1)CCCC2`, the result was inactive.

With `OC[C@@H](O)[C@H](O)[C@@H](O)[C@@H](O)CO`, the compound was classed as inactive.

With `Nc1c(NC/C=C\COc2cc(CN3CCCCC3)ccn2)c(=O)c1=O`, the outcome was inactive.

`F[Si-2](F)(F)(F)(F)F`: the compound was classed as inactive.

As to `CCCCC(C)C(=O)O` (stereo not given), the outcome was inactive.

For the compound `CCCCCCCCCCC`, the compound was classed as inactive.

For the compound `Oc1ccccc1Cc1ccccc1O`, the compound was called inactive.

In the case of `COC(/C=C(\C)CCC=C(C)C)OC`, the compound was called inactive.

Regarding `Cc1ncc([N+](=O)[O-])n1CC(O)CCl` (stereo not given), the fluorescence, % of fluorescent control is -0.008% [at 18.6 µM].

In the case of `CC(C)(C)NCCO`, the call was inactive.

In the case of `C1=C\CC/C=C\CC/1`, the call was inactive.

Take `CC(C)c1ccccc1O`: the result was inactive.

`CC(C)CCC(=O)CCC(C)C`: the call was inactive.

In the case of `COc1cc([N+](=O)[O-])ccc1N`, the result was inactive.

As for `C=COCCOCCOC=C`, the outcome was inactive.

On to `COc1ccc(/C=N/NC(=O)c2ccncc2)cc1OC`, for which the result was inactive.

Turning to `Cc1cc(C)cc([N+](=O)[O-])c1`, the outcome was inactive.

For the compound `OC(CCN1CCCCC1)(c1ccccc1)c1ccccc1`, the compound was classed as inactive.

As for `CCCCOC(=O)[C@@H](C)Oc1ccc(Oc2ccc(C(F)(F)F)cn2)cc1`, the outcome was inactive.

As to `O=C1c2ccccc2-c2ccccc21`, the result was inactive.

As to `CCCCCCCCCCCCC1CO1` (stereo not given), the outcome was inactive.

For `O=[Si]=O`, the outcome was inactive.

Take `CC(C)COC(=O)COc1ccc(Cl)cc1Cl`: the compound was called inactive.

Take `CC(=O)Nc1ncc([N+](=O)[O-])s1`: the compound was called inactive.

In the case of `CCCCOC(=O)C(=O)OCCCC`, the result was inactive.

For `CC(C)COC(=O)CC(C(=O)OCC(C)C)S(=O)(=O)O` (stereo not given), the call was inactive.

With `CC(C)(CO)[C@@H](O)C(=O)NCCCO`, the call was inactive.

With `CCCCCC(=O)OCC`, the result was inactive.

For `CC1=CC[C@H](CC=O)C1(C)C`, the call was inactive.

Regarding `CCCCC/C=C/CC(=O)OC`, the result was inactive.

Consider `COc1cccc2sc(N)nc12`, for which the outcome was inactive.

In the case of `O=S(=O)(O)SSS(=O)(=O)O`, the outcome was inactive.

As to `CCCCCCCCCCCCCCCC(=O)NCCO`, the result was inactive.

For the compound `O=C1OC(=O)c2cc(Oc3ccc4c(c3)C(=O)OC4=O)ccc21`, the result was inactive.

Regarding `O=C1OC(=O)c2ccccc21`, the result was inactive.

As for `c1ccc(CNc2ncnc3nc[nH]c23)cc1`, the result was inactive.

For the compound `FC(F)(F)c1ccc(Cl)cc1Cl`, the call was inactive.

For the compound `C1=CCC(c2ccccc2)CC1` (stereo not given), the compound was classed as inactive.

For `NC(=O)C1(N2CCCCC2)CCN(CCCC(=O)c2ccc(F)cc2)CC1`, the result was inactive.

These data come from PubChem BioAssay (Tox21).
